Here are results for eight compounds from PubChem BioAssay (NCATS).

Test [1] is described as follows: Cell Viability - BJ (AID 421; calls by dose curve;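 also: potency is read from the fitted curve at half-maximal effect; cells exposed to compound for 40 hours at 37 °C before readout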). As to conditions: BJ fibroblast viability, qHTS. The gist of the method: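 Normal human BJ foreskin fibroblasts, 1500/well in complete medium, treated 40 hr at 37 °C. Cellular ATP by CellTiter-Glo luminescence; normalized to DMSO and 100 uM tamoxifen, AC50 from Hill fit.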
(In qHTS, concentration-response curves come from the screen itself.)

The nature of test [2]: Cell Viability - Jurkat (AID 426;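 active = dose-dependent loss of cell ATP signal giving a full or clear fitted curve, ranked by lower potency value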; also: potency is read from the fitted curve at half-maximal effect). The note with it: qHTS. The gist of the method: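 Cytotoxicity was scored as loss of cellular ATP, measured by luciferase-based luminescence, in Jurkat clone E6-1 cells after 40 h compound treatment; tamoxifen and doxorubicin served as positive controls.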
Test [3] in a line: Cell Viability - Hek293 (AID 427;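 active = compounds whose dose-response curve shows a full or clear partial loss of cell viability, called from curve shape rather than a numeric limit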;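 also: potency is read from the fitted curve at half-maximal effect; cells exposed to compound for 40 hours at 37 °C before reading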). The note with it: qHTS. The gist of the method: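 HEK293 cells in complete medium were exposed to compound for 40 hr at 37 °C, then cellular ATP was read by CellTiter-Glo luminescence. Data were normalized to DMSO (basal) and 100 uM tamoxifen (100% inhibition), and AC50 came from Hill fits.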
Test [4] can be described thus: Cell Viability - HepG2 (AID 433; calls by dose curve; also: potency is read from the fitted curve at half-maximal effect). As to conditions: qHTS. In short, it runs like this:
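Read-out is luciferase-based quantitation of cellular ATP as a measure of viable HepG2 cells after 40 h treatment at 37 °C. Signal decrease is scaled between DMSO-only and 100 uM tamoxifen controls, with AC50 fitted by the Hill equation.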

Test [5] is described as follows: Cell Viability - MRC5 (AID 434; calls by dose curve;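 also: potency is read from the fitted curve at half-maximal effect; potency reflects cytotoxicity seen as loss of intracellular ATP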). As to conditions: MRC5 lung fibroblast viability, qHTS. The gist of the method: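 Decrease in intracellular ATP, quantified by luciferase light output, reflects compound toxicity toward MRC5 cells exposed for 40 hr in complete culture medium. Concentration-response curves, scaled between DMSO and 100 uM tamoxifen, gave AC50 values.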

Test [6] in a line: Cell Viability - SK-N-SH (AID 435; calls by dose curve;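 also: potency is read from the fitted curve at half-maximal effect; compound exposure lasted 40 h at 37 °C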). As to conditions: SK-N-SH neuroblastoma cell viability qHTS. In short, it runs like this: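 Luminescent ATP signal served as the viability read-out after 40 hours of compound treatment of human neuroblastoma SK-N-SH cells. Concentration-response data, scaled between DMSO and 100 uM tamoxifen, gave AC50 values by standard Hill modeling.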
Test [7] concerns the target Mitogen-activated protein kinase 10 (Mus musculus) (UniProt Q61831). As to the kind of experiment: JNK3 AlphaScreen Assay (AID 530; active = well fitted curve in either direction with a large enough effect, not every such curve was filed as active;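 also: kinase came from lysate of stimulated human HepG2 cells; % is scaled to controls: 0 for no effect and ±100 for the full control effect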). As to conditions: JNK3 lysate, c-Jun phosphorylation; series mostly up to 57.1 µM. In short, it runs like this: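 Biotinylated GST-cJun(1-79) served as substrate for JNK3 in HepG2 lysates stimulated with IL-1beta and TNF-alpha. ATP was 10 uM final, pH 7.6. Ser73 phosphorylation was quantified by AlphaScreen (680 nm excitation).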
A general note: Alpha assays give light when donor and acceptor beads are brought close together.

Test [8] is described as follows: Cell Viability - N2a (AID 540).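 Also: plate controls were DMSO alone for no effect and tamoxifen control for full effect; nearly all actives have a fitted effect of over 45% in size.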 As to conditions: N2a mouse neuroblastoma cell viability; activity change, negative = cytotoxicity: at 92.2 µM (top of the series). The gist of the method:
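In this qHTS cytotoxicity screen, ATP-dependent luciferase luminescence reports viable N2a cells after a 40 hr compound exposure in complete culture medium. Potencies are AC50 values from standard Hill equation fits.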

Test [9] is described as follows: Cell Viability - NIH 3T3 (AID 541).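 Also: plate controls were DMSO alone for no effect and tamoxifen positive control for full effect; nearly all actives have a fitted effect of over 25% in size.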 As to conditions: NIH 3T3 cell viability, qHTS; activity change, negative = cytotoxicity: at 92.2 µM (top of the series). In short, it runs like this: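 In this cytotoxicity screen, acute toxicity is scored as an ATP drop measured by CellTiter-Glo in NIH 3T3 fibroblasts following a 40 hr, 37 °C incubation with compound.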
The nature of test [10]: Cell Viability - HUV-EC-C (AID 542). Also: % is scaled to controls: 0 for no effect and ±100 for the full control effect; nearly all actives have a fitted effect of over 35% in size. The note with it: HUV-EC-C endothelial cell viability, qHTS; series mostly up to 92.2 µM. In short, it runs like this: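 Concentration-dependent ATP loss in HUV-EC-C cells is the measure. Exposure lasts 40 hr at 37 °C; luminescence follows CellTiter-Glo addition, and Hill fits give AC50.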
Test [11] in a line: Cell Viability - H-4-II-E (AID 543). Also: % is scaled to controls: 0 for no effect and ±100 for the full control effect; nearly all actives have a fitted effect of over 35% in size. The note with it: H-4-II-E rat hepatoma viability; series mostly up to 92.2 µM. The gist of the method:
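AC50 from Hill-modelled qHTS concentration-response curves. H-4-II-E rat hepatoma cells in complete medium, 40 hr exposure at 37 °C, viability by CellTiter-Glo ATP luminescence.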

The nature of test [12]: Cell Viability - SH-SY5Y (AID 544).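 Also: 0% = DMSO alone and -100% = 100 µM tamoxifen; nearly all actives have a fitted effect of over 55% in size.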 As to conditions: SH-SY5Y neuroblastoma cell viability; viability change, negative = cytotoxic: at 92.2 µM (top of the series). In short, it runs like this:
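Quantitative HTS in SH-SY5Y neuroblastoma cells, 40 hr treatment at 37 °C, ATP content by luciferase luminescence; AC50 from Hill fits.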

The nature of test [13]: Cell Viability - Renal Proximal Tubule (AID 545).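 Also: 0% = DMSO only and -100% = 100 µM tamoxifen; nearly all actives have a fitted effect of over 40% in size.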 As to conditions: renal proximal tubule cells viability, primary cells of rat origin; activity change, negative = cytotoxicity: at 91.7 µM (top of the series). In short, it runs like this: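 Luminescent ATP signal (CellTiter-Glo) served as the viability read-out after 40 hr compound exposure of freshly isolated rat proximal tubule cells at 37 °C. Concentration-dependent ATP loss was fitted with the Hill equation to give AC50.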

The nature of test [14]: Cell Viability - Mesenchymal (AID 546).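 Also: cells exposed to compound for 40 hours before reading; 0% = DMSO only and -100% = 100 µM tamoxifen.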 The note with it: mesenchymal cells viability, qHTS; activity change, negative = cytotoxicity: at 91.7 µM (top of the series). The gist of the method:
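In this qHTS cytotoxicity format, glomerulus-derived human mesenchymal kidney cells received compound for 40 hr, then luciferase-based ATP quantitation. Concentration-response data were fitted with the Hill equation.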

Test [15] deals with Lysosomal acid glucosylceramidase (Homo sapiens) (UniProt P04062). As to the kind of experiment: Glucocerebrosidase-p2 (AID 348; in the data active = potency below about 10 µM; also: potency is read from the fitted curve at half-maximal effect). As to conditions: purified GBA, blue fluorogenic substrate, 40 min. The gist of the method:
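Normal human glucocerebrosidase (0.2 nM) with blue fluorogenic substrate (80 uM final) in citrate/phosphate pH 5.9 with 10mM sodium taurocholate, 0.01% tween-20; 40 min RT, NaOH/glycine stop; fluorescence Ex 365/Em 440; AC50 from a titration from 0.6 nM upwards.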

Test [16] has as its target Cytochrome P450 1A2 (Homo sapiens) (UniProt P05177). As to the kind of experiment: p450-cyp1a2 (AID 410; calls by dose curve; also: potency is read from the fitted curve at half-maximal effect;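 as to activity change, negative = inhibition: -100% = full effect of reference inhibitor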). As to conditions: recombinant CYP1A2, luciferin-ME demethylation, luminescence; series mostly up to 25.6 µM. In short, it runs like this: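 Read-out is luminescence from luciferin produced by CYP1A2 demethylation of Luciferin-ME (100uM, at Km). Detection reagent stopped the 60 min NADPH-dependent reaction; signals were normalized to 57 uM furafylline.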

The nature of test [17]: NFAT Signaling Pathway (AID 444; active = well fitted curve in either direction with a large enough effect, not every such curve was filed as active;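 also: carbachol stimulus at about its EC50 of 1 µM final; % is scaled to controls: 0 for no effect and ±100 for the full control effect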). As to conditions: Jurkat NFAT-bla M1, carbachol, beta-lactamase ratio, 5 h. The gist of the method:
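Jurkat cells carrying an NFAT-driven β-lactamase reporter and co-transfected muscarinic M1 receptor were treated with compound plus carbachol (1 uM final, an EC50 level) for 5 h at 37 °C. CCF4 loading followed for 1 h at RT; 460/530 nm ratio gave %activity.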

Test [18] can be described thus: Stat Signaling Pathway (AID 446; active = well fitted curve in either direction with a large enough effect, not every such curve was filed as active;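 also: ME-180 cervical cancer cells given 40 pM IL-6 alongside compound; SIE-controlled beta-lactamase reporter measured as 460/530 nm FRET emission ratio; % is scaled to controls: 0 for no effect and ±100 for the full control effect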). The note with it: ME-180 (cervical carcinoma) SIE beta-lactamase reporter, IL-6 stimulated, 5 h; series mostly up to 17.2 µM. In short, it runs like this: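 Normalization used AC90 stimulation (300 pM IL-6) and AC90 inhibition (125 nM pan-JAK inhibitor at 40 pM IL-6). The underlying signal is SIE-driven beta-lactamase in ME-180 cells after 5 h IL-6 exposure with compound.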

Test [19] deals with Glucocorticoid receptor (Homo sapiens) (UniProt P04150). As to the kind of experiment: GR-GFP Redistribution (AID 450;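 active = compounds whose dose series gives a full or clear partial fitted curve of increased nuclear translocation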; also: potency is read from the fitted curve at half-maximal effect). The note with it: U2OS GR-GFP nuclear translocation, laser cytometry, 2 h.
The target is the same in test [20]. Nature of the test: GR-EFC Redistribution (AID 451; calls by dose curve; also: potency is read from the fitted curve at half-maximal effect). The note with it: CHO-K1 GR-EFC translocation, beta-gal luminescence, 2 h. In short, it runs like this:
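CHO-K1 cells stably expressing nuclear-localized β-gal enzyme acceptor and GR fused C-terminally to the enzyme donor fragment; ligand-driven nuclear translocation restores β-gal by complementation. Compounds titrated up to 46 uM final, 2 h at 37 °C; luminescence read.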

Values joined by “and” are separate entries in the source; they are usually repeats but may differ in a detail not shown here. Equal entries are not always repeated. Values without a mark were called inactive. Records with an inconclusive call do not appear. Active and inactive are the calls of the source. Unless noted, calls follow the shape of the dose curve; as a rule, active = well fitted curve in the direction sought with a large enough effect; inconclusive = small, poorly fitted or top-dose-only effect, or another doubt; inactive = no such curve, though single readings can be large; an effect the other way counts as inactive or inconclusive.

Glucocorticoid receptor (Homo sapiens), sequence (P04150 whole entry, looked up): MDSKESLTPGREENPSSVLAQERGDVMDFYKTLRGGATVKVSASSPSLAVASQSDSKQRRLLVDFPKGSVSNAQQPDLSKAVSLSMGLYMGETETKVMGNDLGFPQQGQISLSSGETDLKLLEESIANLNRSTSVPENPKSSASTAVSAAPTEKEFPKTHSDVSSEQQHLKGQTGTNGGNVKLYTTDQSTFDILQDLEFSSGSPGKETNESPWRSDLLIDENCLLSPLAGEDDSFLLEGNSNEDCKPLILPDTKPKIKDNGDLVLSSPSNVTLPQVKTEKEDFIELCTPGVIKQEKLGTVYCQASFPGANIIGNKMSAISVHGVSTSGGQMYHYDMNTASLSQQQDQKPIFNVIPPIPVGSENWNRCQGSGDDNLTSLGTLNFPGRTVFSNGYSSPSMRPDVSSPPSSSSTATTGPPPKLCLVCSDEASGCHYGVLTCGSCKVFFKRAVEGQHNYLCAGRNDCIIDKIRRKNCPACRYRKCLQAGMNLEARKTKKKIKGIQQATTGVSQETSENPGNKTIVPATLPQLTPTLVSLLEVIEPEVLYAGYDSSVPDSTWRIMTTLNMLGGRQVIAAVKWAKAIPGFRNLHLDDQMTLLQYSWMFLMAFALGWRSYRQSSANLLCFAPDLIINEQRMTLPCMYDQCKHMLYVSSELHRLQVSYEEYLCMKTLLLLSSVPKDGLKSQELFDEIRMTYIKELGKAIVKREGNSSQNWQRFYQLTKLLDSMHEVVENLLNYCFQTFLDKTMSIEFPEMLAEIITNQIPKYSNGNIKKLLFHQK
Cytochrome P450 1A2 (Homo sapiens), sequence (P05177 whole entry, looked up): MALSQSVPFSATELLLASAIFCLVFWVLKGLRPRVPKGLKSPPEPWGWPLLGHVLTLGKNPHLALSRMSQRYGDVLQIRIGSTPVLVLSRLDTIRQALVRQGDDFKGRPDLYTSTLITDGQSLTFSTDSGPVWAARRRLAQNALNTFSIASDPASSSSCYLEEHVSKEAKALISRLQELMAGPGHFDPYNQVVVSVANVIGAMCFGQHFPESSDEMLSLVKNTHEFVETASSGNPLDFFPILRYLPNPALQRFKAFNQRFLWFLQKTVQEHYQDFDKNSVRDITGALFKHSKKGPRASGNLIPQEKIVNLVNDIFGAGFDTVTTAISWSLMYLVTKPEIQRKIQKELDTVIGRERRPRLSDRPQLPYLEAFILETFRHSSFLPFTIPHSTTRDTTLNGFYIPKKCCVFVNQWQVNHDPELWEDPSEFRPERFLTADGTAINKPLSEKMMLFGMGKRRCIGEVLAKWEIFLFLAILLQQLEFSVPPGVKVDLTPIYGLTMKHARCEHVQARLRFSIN
Lysosomal acid glucosylceramidase (Homo sapiens), sequence (P04062 whole entry, looked up): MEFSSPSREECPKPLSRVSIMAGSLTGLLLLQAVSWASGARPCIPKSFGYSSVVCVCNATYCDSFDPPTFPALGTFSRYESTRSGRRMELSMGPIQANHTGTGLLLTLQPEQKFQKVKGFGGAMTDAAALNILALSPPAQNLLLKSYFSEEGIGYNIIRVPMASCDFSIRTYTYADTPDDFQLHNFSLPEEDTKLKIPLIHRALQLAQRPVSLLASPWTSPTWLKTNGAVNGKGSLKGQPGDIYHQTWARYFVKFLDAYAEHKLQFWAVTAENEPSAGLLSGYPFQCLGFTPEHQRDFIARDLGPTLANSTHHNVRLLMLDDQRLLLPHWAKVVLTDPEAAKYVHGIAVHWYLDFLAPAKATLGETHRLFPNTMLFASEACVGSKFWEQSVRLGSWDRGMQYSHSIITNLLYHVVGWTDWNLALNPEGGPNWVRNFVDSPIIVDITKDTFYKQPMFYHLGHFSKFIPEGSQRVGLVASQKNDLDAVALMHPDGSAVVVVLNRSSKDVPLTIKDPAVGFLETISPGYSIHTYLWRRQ

Turning to `CCCCC(CC)COC(=O)c1ccccc1C(=O)O` (stereo unspecified), the Potency in [1], in [2], in [3], in test [4], in test [5] and in [6] was more than 92 µM in each case. For the same compound, the call in test [7] was inactive. Besides, the Potency entry in test [8], in [10], in [11], in test [12], in test [13] and in test [14] was “inactive” in each case. Further, the activity change, negative = cytotoxicity in test [9] is 10.8%.

Consider `O=C(O)/C=C(\CC(=O)O)C(=O)O`, for which the Potency in test [15] is more than 11.4 µM. Besides, the Potency entry in test [16] is “inactive”. In addition, the activity change, negative = inhibition is 26.4% in test [17] (at 7.69 µM (top of the series)) and 4.55% [at 11.4 µM] in [7]. Besides, in test [18], the compound was classed as inactive.

For `OCc1c[nH]c2ccccc12`, the Potency in [1], in [2], in test [3], in test [4], in test [5] and in test [6] was more than 92 µM each time. Also, the compound was classed as inactive in test [7]. In addition, the Potency entry in test [8], in [10], in test [11], in test [12] and in test [14] was “inactive” throughout. In addition, in test [9], the activity change, negative = cytotoxicity was 0.242%.

As to `CC(C)C(C)(C)C(C)(C)C(C)(C)S`, the Potency in [1], in [2], in test [3], in test [4], in test [5] and in [6] was more than 92 µM throughout. Besides, the compound was called inactive in test [7]. Moreover, the Potency entry in [8], in test [10], in test [11], in [12], in test [13] and in test [14] was “inactive” throughout. In addition, in [9], the activity change, negative = cytotoxicity is -18.6%.

Turning to `Brc1ccc([C@H]2CN3CCSC3=N2)cc1`, the Potency was 15.8 µM (active) in test [16], more than 46 µM in test [19] and more than 46 µM in test [20]. Further, the activity change, negative = inhibition in [17] (at 38 µM (top of the series)) was -10.1%. The outcome in [18] and in test [7] was inactive.

On to `C[N+](C)(C)CCO`, for which the Potency entry in test [16] was “inactive”. In addition, in [17] (at 38 µM (top of the series)), the activity change, negative = inhibition is 2.35%. Further, the outcome in [18] and in [7] was inactive.

As to `Brc1ccccc1-c1ccccc1`, the Potency in test [1], in test [2], in test [3], in test [4], in test [5] and in test [6] was more than 92 µM each time. For the same compound, the result in test [7] was inactive. Besides, the Potency entry in [8], in [10], in test [11], in test [12], in test [13] and in [14] was “inactive” each time. In test [9], the activity change, negative = cytotoxicity is 3.13%.

As to `CN(C(=O)C(Cl)Cl)c1ccc(OC(=O)c2ccco2)cc1`, in [16], the Potency entry was “inactive”. The activity change, negative = inhibition in test [17] (at 17.2 µM (top of the series)) was 3.31% and -29.1%. For the same compound, the compound was called inactive in [18] and in [7]. Besides, the Potency in test [19] and in test [20] was more than 20.6 µM in each case.
